Measurements published in PubChem BioAssay (Tox21).
Where “and” joins values, the source holds several entries; their conditions need not be identical. Identical values can stand only once. Inconclusive results are not listed. A call without a number means that no potency is given here. Values without a mark were called inactive. Calls of active or inactive are those of the source. Calls come from the whole dose curve; as a rule, active = well fitted cell-killing curve with a large enough effect in the repeat runs; inconclusive = weak or mixed curves, or effect the other way; inactive = flat fitted curve, though single readings scatter.

How the values were obtained:
[1] = cAMP Responsive Elements (CRE) small molecule antagonists, cell-based qHTS assay: qHTS cell viability counter screen (AID 2060913); conditions: CRE-bla HEK293T viability, CellTiter-Glo luminescence, 5 h; series mostly up to 92.4 µM; note: nearly all actives have a fitted effect of over 40% in size
Method in brief: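 Steps: cells plated and held 18 hrs at 37 C/5% CO2; compounds and NKH477 (0.25 uM final) added; 3 hrs incubation; reporter substrate read; CellTiter-Glo added to measure cytotoxicity by luminescence.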

[2] = cAMP Responsive Elements (CRE) small molecule agonists, cell-based qHTS assay: qHTS cell viability counter screen (AID 2060914); conditions: CRE-bla HEK293T viability, CellTiter-Glo luminescence, 5 h; series mostly up to 92.4 µM; note: nearly all actives have a fitted effect of over 50% in size
Method in brief: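 Cytotoxicity was measured as ATP luminescence (CellTiter-Glo, 30 min at room temperature) in the same wells as the CRE-bla FRET read-out. HEK293T CRE-bla cells had 3 h compound exposure at 37C/5% CO2.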
Potency is the fitted concentration of half-maximal effect.

| Structure (SMILES) | Potency [1] | Potency [2] | viability change, negative = cytotoxic [1] | activity change, negative = cytotoxicity [2] |
| --- | --- | --- | --- | --- |
| O=C(c1ccccc1)c1ccc(Cl)cc1 | inactive | inactive |  |  |
| CC(C)(O)Cc1ccccc1 | inactive | inactive |  |  |
| NCC1CCCC(CN)C1 (centres undefined) | inactive | inactive |  |  |
| O=C(O)CCNC(=O)c1ccccc1 | inactive | inactive |  |  |
| CCCOc1ccc2c(c1)CC[C@@H]1[C@@H]2CC[C@]2(C)C(OC)CC[C@@H]12 (some centres undefined) | inactive | inactive |  |  |
| C=CC(C)(O)CC/C=C(/C)CCC=C(C)C (centres undefined) | inactive | inactive |  |  |
| Cc1cccc(CN2CCN(C(c3ccccc3)c3ccc(Cl)cc3)CC2)c1 (centres undefined) | inactive | inactive |  |  |
| O=c1[nH]c2cc(C(F)(F)F)c(N3CCOCC3)cc2n(CP(=O)(O)O)c1=O | inactive | inactive |  |  |
| CC(C)NC(=O)c1ccc(C=O)cc1 | inactive | inactive |  |  |
| CC(C)=CCC/C(C)=C/C=N/O | inactive | inactive |  |  |
| C=C(C)C(=O)OCC | inactive | inactive |  |  |
| CN1Cc2c(N)cccc2C(c2ccccc2)C1 (centres undefined) | inactive | inactive |  |  |
| CC[C@H](c1ccc(O)cc1)[C@@H](CC)c1ccc(O)cc1 | inactive | inactive |  |  |
| COc1cc(/C=C/C(N)=O)cc(OC)c1OC | inactive | inactive |  |  |
| C[Si](C)(C)N[Si](C)(C)C | inactive | inactive |  |  |
| COc1ccc2[nH]c(S(=O)Cc3ncc(C)c(OC)c3C)nc2n1 (centres undefined) | inactive | inactive |  |  |
| COc1ccc(C(=O)Nc2nc3ccccc3c(NCc3ccccc3)c2C#N)cc1 | inactive | inactive |  |  |
| Oc1cc2c(cc1O)[C@H]1c3ccc(O)c(O)c3OC[C@@]1(O)C2 | inactive | inactive |  |  |
| CCOC(=O)c1ccc(O)c(O)c1 | inactive | inactive |  |  |
| CC1CCc2cc(F)cc3c(=O)c(C(=O)O)cn1c23 (centres undefined) | inactive | inactive |  |  |
| CC(C)(C)NC(N)=O | inactive | inactive |  |  |
| CC1OC1C1CCC2(C)OC2C1 (centres undefined) | inactive | inactive |  |  |
| Cc1ccc(S(=O)(=O)NC(=O)NN2CCCCCC2)cc1 | inactive | inactive |  |  |

| Structure (SMILES) | Potency [1] | Potency [2] | viability change, negative = cytotoxic [1] | activity change, negative = cytotoxicity [2] |
| --- | --- | --- | --- | --- |
| CCC(C)(CN(C)C)OC(=O)c1ccccc1 (centres undefined) | inactive | inactive |  |  |
| CC(=O)[C@H]1CC[C@H]2[C@@H]3C[C@H](C)C4=CC(=O)CC[C@]4(C)[C@H]3[C@@H](O)C[C@]12C | inactive | inactive |  |  |
| CN(C)CCCN1c2ccccc2CCc2ccccc21 | inactive | inactive |  |  |
| CC1(C)C(=O)NC(=O)N1CO | inactive | inactive |  |  |
| C=CCOC(=O)c1ccccc1C(=O)OCC=C | inactive | inactive |  |  |
| NCCO | inactive | inactive |  |  |
| CCCCCCCCCCCCCCCBr | inactive | inactive |  |  |
| CC(C)c1ccccc1C(C)C | inactive | inactive |  |  |
| COc1ccc(-c2cc(C(F)F)nn2-c2ccc(S(N)(=O)=O)cc2)cc1F | inactive | inactive |  |  |
| O=c1n(CCO)c(=O)n(CCO)c(=O)n1CCO | inactive | inactive |  |  |
| CC(C)NCC(O)c1ccc(O)c(O)c1 (centres undefined) | inactive | inactive |  |  |
| CCCCCCCCCCCCCCCC[N+](C)(C)Cc1ccccc1 | 63.1 µM (active) and 49.4 µM (active) and 33.5 µM (active) | 70.8 µM (active) and 44.1 µM (active) and 26.6 µM (active) |  |  |
| Cc1ccc(N)nc1 | inactive | inactive |  |  |
| COc1ccccc1N1CCN(CCCNc2cc(=O)n(C)c(=O)n2C)CC1 | inactive | inactive |  |  |
| O=C(O)CC(=O)C(=O)O | inactive | inactive |  |  |
| NC[C@H]1O[C@H](O[C@H]2[C@H](O[C@@H]3O[C@H](CO)[C@@H](O)[C@H]3O)C(O)[C@H](N)C[C@@H]2N)[C@H](N)[C@@H](O)[C@@H]1O (some centres undefined) |  |  | 2.15% [at 8.39 µM] | 13.8% [at 8.39 µM] |
| c1ccc2[nH]c(-c3cscn3)nc2c1 | inactive | inactive |  |  |
| CCC1=C[C@@H]2CN(C1)Cc1c([nH]c3ccccc13)[C@@](C(=O)OC)(c1cc3c(cc1OC)N(C)[C@H]1[C@@](O)(C(=O)OC)[C@H](OC(C)=O)[C@]4(CC)C=CCN5CC[C@]31[C@@H]54)C2 | inactive | inactive |  |  |
| CC1=CC(C)C(C=O)C(C)C1 (centres undefined) | inactive | inactive |  |  |
| C=CCn1c(=O)n([C@@H]2O[C@H](CO)[C@@H](O)[C@H]2O)c2nc(N)[nH]c(=O)c21 | inactive | inactive |  |  |
| Cc1ccc2ccccc2n1 | inactive | inactive |  |  |
| CC(C)CC(=O)CC(C)C | inactive | inactive |  |  |
| C[N+](C)(C)CC(O)CCl (centres undefined) | inactive | inactive |  |  |

| Structure (SMILES) | Potency [1] | Potency [2] | viability change, negative = cytotoxic [1] | activity change, negative = cytotoxicity [2] |
| --- | --- | --- | --- | --- |
| Cc1cc(O)c(C(C)(C)C)cc1Sc1cc(C(C)(C)C)c(O)cc1C | 21.6 µM (active) | 38.5 µM (active) |  |  |
| FC(F)(F)/C(=N\OCC1OCCO1)c1ccc(Cl)cc1 | inactive | inactive |  |  |
| Nc1c2c(nc3ccccc13)CCCC2O (centres undefined) | inactive | inactive |  |  |
| CC/C(=C(/CC)c1ccc(O)cc1)c1ccc(O)cc1 | inactive | inactive |  |  |
| CCc1ccc(CC)cc1 | inactive | inactive |  |  |
| CC(=O)Nc1ccc(/C=N/NC(N)=S)cc1 | inactive | inactive |  |  |
| C[Si]1(C)O[Si](C)(C)O[Si](C)(C)O1 | inactive | inactive |  |  |
| Nc1ccc(S(=O)(=O)O)cc1 | inactive | inactive |  |  |
| OCC(CO)(CO)CO | inactive | inactive |  |  |
| NC(N)=NC(=O)Cc1c(Cl)cccc1Cl | inactive | inactive |  |  |
| C[C@H](N)[C@H](O)c1cccc(O)c1 | inactive | inactive |  |  |
| CCCCOC(=O)C(C)O (centres undefined) | inactive | inactive |  |  |
| Nc1nnc(-c2cccc(Cl)c2Cl)c(N)n1 | inactive | inactive |  |  |
| COC(=O)c1cc(S(N)(=O)=O)ccc1OC | inactive | inactive |  |  |
| CCCCCC(C)O (centres undefined) | inactive | inactive |  |  |
| COc1ccc2nc(S(=O)Cc3ncc(C)c(OC)c3C)[nH]c2c1 (centres undefined) | inactive | inactive |  |  |
| Cc1ccc2nc(N)[nH]c(=O)c2c1Sc1ccncc1 | inactive | inactive |  |  |
| CN1C(C)(C)CC(O)CC1(C)C | inactive | inactive |  |  |
| CC(=O)OC(C)c1ccccc1 (centres undefined) | inactive | inactive |  |  |
| C=C(C)C(=O)OCCCCCCCCCCOC(=O)C(=C)C | inactive | inactive |  |  |
| C1N2CN3CN1CN(C2)C3 | inactive | inactive |  |  |
